In PubChem BioAssay:
Calls of active or inactive are those of the source. Unless noted, no rule for the calls is given here.

Columns and labels:
[1] = anti-His antibody binders, primary screen, artefact control for SMM control protein annotation, biochemical, small-molecule microarray, 635 nm fluorescence (AID 1128); settings: anti-His Alexa647 antibody binding, higher = more signal;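 also: score merges feature fluorescence with signal-to-noise for each printed compound spot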
[2] = test system: Human papillomavirus type 1a E7 protein (residues 1-88); experiment: HPV1a E7 small-molecule binders, primary screen, biochemical, small-molecule microarray, residues 1-88, 635 nm (AID 1129); settings: small-molecule microarray binding, fluorescence 635 nm; higher = more signal
[3] = biological target: Focal adhesion kinase 1 (Homo sapiens) (UniProt Q05397); experiment: small-molecule microarray binders of FAK, primary screen, biochemical, 635/667 nm fluorescence, BSA, DTT (AID 1130); settings: PTK2 binding, 635 nm fluorescence, higher = more signal;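 also: composite of spot emission at 667 nm and signal to noise over triplicate slides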
[4] = test system: Fibrinogen (Alexa647-labelled); experiment: fibrinogen binders on compound microarrays, profiling panel, artefact control for SMM control-protein annotation, biochemical, small-molecule microarray, 635/667 nm fluorescence (AID 1131); settings: fibrinogen-A647 binding fluorescence, higher = more signal;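 also: z-score merges 667 nm fluorescence with per-spot signal-to-noise over triplicate slides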
[5] = biological target: Follistatin (Homo sapiens) (UniProt P19883); experiment: follistatin binders on small-molecule microarrays, primary screen, biochemical, small-molecule microarray, 635/667 nm fluorescence (AID 1132); settings: FST binding, 635 nm fluorescence, higher = more signal
[6] = biological target: Fibroblast growth factor 2 (Homo sapiens) (UniProt P09038); experiment: FGF2 binders on small-molecule microarrays, primary screen, biochemical, small-molecule microarray, 635/667 nm fluorescence (AID 1133); settings: small-molecule microarray binding, FGF2, fluorescence 635/667; higher = more signal
[7] = mitochondrial membrane potential change in A549 cells, profiling panel, cell-based, JC-1 fluorescence, basal, 24 h, 100 nL (AID 1138); settings: higher = more signal;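 also: A549 lung adenocarcinoma cells under basal conditions with no added stimulus; test concentration not given here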
Lefty1 = Lefty1 binders on small-molecule microarrays, primary screen, biochemical, small-molecule microarray, 635/667 nm fluorescence (AID 1139); settings: small-molecule microarray binding, fluorescence 635/667; higher = more signal
[8] = test system: wheat germ agglutinin (Triticum aestivum), Alexa647-labelled; experiment: wheat germ agglutinin binders on compound microarrays, profiling panel, artefact control for SMM control-protein annotation, biochemical, small-molecule microarray, 635/667 nm fluorescence (AID 1140); settings: WGA-A647 binding, 635 nm fluorescence, higher = more signal;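 also: score merges 667 nm feature emission with signal to noise over triplicate slides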
[9] = biological target: Luciferin 4-monooxygenase (Photinus pyralis) (UniProt P08659); experiment: firefly luciferase enzyme inhibitors, primary screen, biochemical, luminescence, purified enzyme, 2006 set (AID 1141); settings: SteadyGlo luminescence, 30 min, higher = more signal, called active from +8 up or from −8 down;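 also: cell-free assay with purified firefly luciferase at 100 ng per well in PBS; test concentration not given here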
[10] = test system: Wnt5a (protein binding on small-molecule microarray); experiment: Wnt5a binders on small-molecule microarray, primary screen, biophysical, 635/667 nm fluorescence (AID 1142); settings: 635 nm fluorescence, higher = more signal;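 also: fluorescence read at 667 nm with signal to noise per printed feature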
[11] = cell viability in Huh7 cells, primary screen, cytotoxicity control for HCV replication inhibitor project, CellTiter-Glo luminescence, basal, 48 h (AID 1143); settings: Huh7 HCV replicon, higher = more signal, called active from +8 up or from −8 down;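 also: Huh7 hepatoma cells carrying a hepatitis C replication reporter with no stimulus; test concentration not given here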
[12] = P. aeruginosa biofilm formation inhibitors, primary screen, PAO1 strain, BacTiter-Glo luminescence, LB-PBS (AID 1144); settings: 12 h, higher = more signal
[13] = CREB reporter modulators without forskolin, primary screen, cell-based, PC12, CRE-LacZ reporter, unstimulated (AID 1145); settings: no forskolin, luminescence, 4.5 h, higher = more signal, called active from +8 up or from −8 down
[14] = CREB reporter modulators under forskolin, primary screen, cell-based, PC12, CRE-LacZ reporter, forskolin-stimulated (AID 1146); settings: luminescence, 4.5 h, higher = more signal, called active from +8 up or from −8 down;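 also: PC12 cells with 6xCRE LacZ reporter stimulated by forskolin 10 µM; beta-galactosidase reporter signal reflecting CREB driven transcription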
[15] = biological target: Streptavidin (Streptomyces avidinii) (UniProt P22629); experiment: streptavidin binders on small-molecule microarray, primary screen, artefact control for SMM compound annotation, biophysical, 635/667 nm fluorescence (AID 1147); settings: streptavidin binding, higher = more signal;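 also: signal reflects streptavidin binding to arrayed compounds as a control protein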
[16] = small-molecule binders of probe aInhba, primary screen, biochemical, small-molecule microarray, 635/667 nm fluorescence (AID 1148); settings: higher = more signal;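 also: score merges 667nm spot fluorescence with signal-to-noise for antibody binding to printed compounds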
Torsin-1A (Homo sapiens) [17] = biological target: Torsin-1A (Homo sapiens) (UniProt O14656); experiment: torsin A binders from cell lysate, primary screen, small-molecule microarray, wild-type, 635/667 nm (AID 1149); settings: COS7 hTOR1A-WT lysate, 635 nm fluorescence, higher = more signal
Torsin-1A (Homo sapiens) [18] = biological target: Torsin-1A (Homo sapiens) (UniProt O14656); experiment: small-molecule binders of mutant TOR1A in lysate, primary screen, cell lysate, small-molecule microarray, COS7 lysate, 635/667 nm fluorescence (AID 1150); settings: COS7 hTOR1A mutant lysate, 635 nm fluorescence, higher = more signal;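 also: score pools 667 nm emission and signal to noise measuring lysate protein binding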
[19] = test system: Sonic hedgehog protein (Shh); experiment: small-molecule binders of Shh protein, primary screen, biochemical, small-molecule microarray, 635/667 nm fluorescence (AID 1151); settings: small-molecule microarray binding, 635 nm fluorescence; higher = more signal;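 also: Shh protein binding to compounds spotted on small-molecule microarray slides; score combines spot fluorescence intensity with signal-to-noise across triplicate slides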

Chain of Follistatin (Homo sapiens) (P19883 whole entry, looked up): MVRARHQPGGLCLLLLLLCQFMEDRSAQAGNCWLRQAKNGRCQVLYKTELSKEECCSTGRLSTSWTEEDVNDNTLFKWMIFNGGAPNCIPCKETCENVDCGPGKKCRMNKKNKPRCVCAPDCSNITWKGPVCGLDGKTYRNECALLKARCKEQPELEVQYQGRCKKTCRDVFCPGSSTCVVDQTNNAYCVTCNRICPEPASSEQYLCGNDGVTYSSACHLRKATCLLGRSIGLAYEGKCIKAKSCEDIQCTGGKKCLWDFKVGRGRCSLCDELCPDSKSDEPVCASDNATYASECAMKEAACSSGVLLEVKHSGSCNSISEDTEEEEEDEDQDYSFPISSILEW
Chain of Streptavidin (Streptomyces avidinii) (P22629 whole entry, looked up): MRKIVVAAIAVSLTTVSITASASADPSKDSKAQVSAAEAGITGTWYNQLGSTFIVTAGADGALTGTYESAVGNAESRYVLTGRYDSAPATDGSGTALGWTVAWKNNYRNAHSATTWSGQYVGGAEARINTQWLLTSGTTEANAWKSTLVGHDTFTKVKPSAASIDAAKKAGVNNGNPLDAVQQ
Chain of Torsin-1A (Homo sapiens) (O14656 whole entry, looked up): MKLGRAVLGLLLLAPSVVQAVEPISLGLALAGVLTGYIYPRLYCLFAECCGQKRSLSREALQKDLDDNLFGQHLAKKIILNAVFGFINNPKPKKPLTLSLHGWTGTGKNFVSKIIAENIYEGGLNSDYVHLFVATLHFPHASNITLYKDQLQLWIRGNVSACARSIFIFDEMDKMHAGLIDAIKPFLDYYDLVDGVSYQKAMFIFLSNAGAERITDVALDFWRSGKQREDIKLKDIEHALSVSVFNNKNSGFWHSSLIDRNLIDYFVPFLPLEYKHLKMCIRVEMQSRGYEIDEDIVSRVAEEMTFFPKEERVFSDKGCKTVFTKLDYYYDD
Chain of Luciferin 4-monooxygenase (Photinus pyralis) (P08659 whole entry, looked up): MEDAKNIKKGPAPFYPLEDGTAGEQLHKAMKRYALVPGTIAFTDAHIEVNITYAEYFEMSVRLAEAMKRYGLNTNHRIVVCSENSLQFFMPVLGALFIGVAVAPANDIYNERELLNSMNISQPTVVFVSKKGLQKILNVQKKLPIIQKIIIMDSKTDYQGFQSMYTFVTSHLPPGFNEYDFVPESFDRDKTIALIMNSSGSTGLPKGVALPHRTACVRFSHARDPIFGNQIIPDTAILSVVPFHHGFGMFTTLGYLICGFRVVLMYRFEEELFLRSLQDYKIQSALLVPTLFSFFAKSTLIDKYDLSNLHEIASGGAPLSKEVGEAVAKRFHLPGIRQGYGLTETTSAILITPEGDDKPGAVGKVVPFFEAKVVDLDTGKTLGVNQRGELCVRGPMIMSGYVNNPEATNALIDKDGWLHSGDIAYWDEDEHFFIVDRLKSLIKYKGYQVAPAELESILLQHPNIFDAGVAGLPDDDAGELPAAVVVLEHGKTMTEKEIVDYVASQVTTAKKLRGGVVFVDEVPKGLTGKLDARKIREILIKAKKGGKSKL
Chain of Fibroblast growth factor 2 (Homo sapiens) (P09038 whole entry, looked up): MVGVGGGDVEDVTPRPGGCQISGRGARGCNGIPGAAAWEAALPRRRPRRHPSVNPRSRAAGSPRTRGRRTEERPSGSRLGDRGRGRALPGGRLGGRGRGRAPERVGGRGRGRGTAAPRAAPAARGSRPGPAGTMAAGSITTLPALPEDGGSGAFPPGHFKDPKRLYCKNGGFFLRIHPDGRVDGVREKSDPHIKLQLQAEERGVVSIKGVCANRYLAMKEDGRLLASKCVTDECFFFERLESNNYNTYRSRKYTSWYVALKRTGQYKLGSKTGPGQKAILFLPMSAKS
Chain of Focal adhesion kinase 1 (Homo sapiens) (Q05397 whole entry, looked up): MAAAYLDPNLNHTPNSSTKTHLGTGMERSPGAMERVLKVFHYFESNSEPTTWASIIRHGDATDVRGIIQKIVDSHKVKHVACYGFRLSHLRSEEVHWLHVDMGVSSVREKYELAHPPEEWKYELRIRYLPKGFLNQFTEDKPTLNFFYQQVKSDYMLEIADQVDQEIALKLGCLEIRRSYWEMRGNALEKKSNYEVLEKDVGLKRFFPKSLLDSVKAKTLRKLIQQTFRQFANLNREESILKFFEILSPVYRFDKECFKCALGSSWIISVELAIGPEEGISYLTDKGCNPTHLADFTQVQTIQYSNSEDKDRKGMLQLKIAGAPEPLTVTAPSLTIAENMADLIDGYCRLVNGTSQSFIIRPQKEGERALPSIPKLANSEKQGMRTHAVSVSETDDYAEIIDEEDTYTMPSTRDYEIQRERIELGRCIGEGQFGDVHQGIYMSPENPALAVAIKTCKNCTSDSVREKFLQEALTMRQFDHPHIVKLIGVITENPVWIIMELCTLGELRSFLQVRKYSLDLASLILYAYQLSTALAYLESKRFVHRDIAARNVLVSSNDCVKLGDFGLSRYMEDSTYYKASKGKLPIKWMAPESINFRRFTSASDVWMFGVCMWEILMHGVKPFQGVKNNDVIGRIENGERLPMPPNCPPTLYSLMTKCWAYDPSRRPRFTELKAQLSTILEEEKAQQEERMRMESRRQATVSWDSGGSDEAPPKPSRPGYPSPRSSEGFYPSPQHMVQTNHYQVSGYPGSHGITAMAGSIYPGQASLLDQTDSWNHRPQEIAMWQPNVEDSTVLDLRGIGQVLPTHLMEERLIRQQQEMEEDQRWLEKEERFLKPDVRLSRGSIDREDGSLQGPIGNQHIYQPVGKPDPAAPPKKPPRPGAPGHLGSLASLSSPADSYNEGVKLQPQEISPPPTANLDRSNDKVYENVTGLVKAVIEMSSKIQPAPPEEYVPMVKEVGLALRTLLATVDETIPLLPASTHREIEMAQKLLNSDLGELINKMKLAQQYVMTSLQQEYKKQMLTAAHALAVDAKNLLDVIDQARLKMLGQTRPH

Compound | composite z-score [1] | composite z-score [2] | composite z-score [3] | composite z-score [4] | composite z-score [5] | composite z-score [6] | z-score [7] | composite z-score (Lefty1) | composite z-score [8] | z-score [9] | composite z-score [10] | z-score [11] | z-score [12] | z-score [13] | z-score [14] | composite z-score [15] | composite z-score [16] | composite z-score (Torsin-1A (Homo sapiens) [17]) | composite z-score (Torsin-1A (Homo sapiens) [18]) | composite z-score [19]
O=C/C=C/c1ccc(/C=C/c2ccccc2)cc1 | 1.52 | -0.483 | -0.313 | -1.86 | 0.828 | 0.168 | 1.39 | -0.134 | 0.633 | -3.83 (inactive) | -0.378 | -2.23 (inactive) | -0.0603 (inactive) | -0.141 (inactive) | -0.795 (inactive) | -0.0122 | -0.128 | -0.373 | -0.479 | 0.609
Cc1ccc(S[C@]2(C(=O)NC(C)C)CC(=O)N(Cc3cc(C(F)(F)F)cc(C(F)(F)F)c3)[C@@H]2c2ccc(CO)cc2I)cc1 | 2.87 | -0.335 | 0.481 | -0.306 | 0.623 | 0.384 | 0.598 | -0.919 | 0.445 | 0.819 (inactive) | -0.168 | -1.11 (inactive) | 0.381 (inactive) | -0.554 (inactive) | 1.28 (inactive) | -0.995 | -0.148 | 0.61 | 1.66 | -0.0174
CCOC(=O)C1=CC[C@@H](c2ccc(-c3ccc(OCc4ccccc4)cc3)c(OC)c2)N(S(=O)(=O)c2ccc(C)cc2)[C@H]1c1ccccc1 | 1.07 | 1.2 | -0.0822 | 0.978 | 1.2 | 0.275 | 1.63 | 0.329 | 1.05 | -3.26 (inactive) | 0.0858 | -2.32 (inactive) | -1.05 (inactive) | -0.489 (inactive) | 0.1 (inactive) | 1.67 | 0.119 | 0.277 | 0.518 | 1.15
COCCOC(=O)N1C(=O)[C@@]2(c3cc(C#CCCO)ccc31)[C@H](c1ccc(O)cc1)N1[C@H](c3ccccc3)[C@H](c3ccccc3)OC(=O)[C@H]1[C@@H]2C(=O)Nc1nc2ccccc2s1 | 0.607 | 1.19 | 0.214 | 0.992 | 1.27 | 0.955 | -2.54 | 1.22 | 0.658 | 0.0884 (inactive) | 0.607 | -2.49 (inactive) | -1.24 (inactive) | -1.7 (inactive) | -0.0062 (inactive) | 0.996 | -0.0062 | -0.0624 | 0.236 | 2.03
COc1ccc([Si](C)(C)[C@@H]2[C@@H](CCO)O[C@]3(C(=O)N(Cc4ccccc4)c4ccccc43)[C@H]2C)cc1 | 1.42 | 0.319 | 0.331 | -0.153 | 0.32 | 1.21 | -0.234 | 0.32 | -0.139 | -0.238 (inactive) | -0.0721 | -1.98 (inactive) | 0.773 (inactive) | 0.0352 (inactive) | -0.46 (inactive) | -0.155 | 1 | -0.239 | -0.283 | 0.0843
[N-]=[N+]=NCc1ccccc1C[C@@]1(C(=O)O)N=C(c2ccc(OCCCO)cc2)O[C@@H]1c1ccccc1N=[N+]=[N-] | 1.36 | 1.22 | 0.581 | 1.02 | 0.622 | -0.316 | 0.376 | 0.42 | 0.415 | -8.1 (active) | -0.0964 | -2.2 (inactive) | -0.439 (inactive) | 0.488 (inactive) | 0.142 (inactive) | 0.312 | 0.0073 | 0.0819 | 0.0245 | -0.165
COCCOC(=O)N1C(=O)[C@@]2(c3cc(C#CCCO)ccc31)[C@H](c1ccc(OCCO)cc1)N1[C@H](c3ccccc3)[C@H](c3ccccc3)OC(=O)[C@H]1[C@@H]2C(=O)NC[C@H](O)c1ccccc1 | 1.23 | 1.21 | 0.76 | 0.883 | 1.39 | 1.36 | -1.15 | 1.24 | 0.728 | -0.216 (inactive) | 0.619 | -2.79 (inactive) | -0.668 (inactive) | -1.42 (inactive) | -0.137 (inactive) | 0.427 | 0.0183 | 0.703 | 1.16 | 1.7
COc1ccc(-c2cc3c(c(-c4ccccc4)n2)[Si](C(C)C)(C(C)C)O[C@H]3c2ccccc2)cn1 | -0.614 | 0.438 | -0.142 | 0.0413 | 0.758 | 0.343 | 0.136 | 0.506 | -0.0707 | 0.167 (inactive) | 0.436 | 0.0834 (inactive) | 0.0798 (inactive) | 0.0035 (inactive) | 0.411 (inactive) | -0.207 | -0.0403 | 0.363 | -0.0308 | 0.82
COC(=O)Cn1c(C(=O)N2CCCC2)cc2c1C[C@H]1CN(C(=O)c3ccccc3)[C@@](Cc3ccc(OC)cc3)(C(=O)OC)[C@@H]21 | 1.9 | 1.24 | 1.67 | 0.972 | 0.43 | -0.612 | 1.31 | -0.544 | 1.18 | 1.78 (inactive) | 0.381 | -2.77 (inactive) | 0.74 (inactive) | 1.72 (inactive) | 1.59 (inactive) | 0.927 | 0.711 | -0.0629 | 0.306 | -0.812
COC(=O)C[C@H]1O[C@]2(C(=O)N(Cc3ccccc3)c3ccc(I)cc32)[C@@H](C)[C@@H]1[Si](C)(C)c1ccc(OC)cc1 | -0.421 | -0.807 | -0.172 | -0.774 | -0.274 | -0.222 | 0.0578 | -0.603 | 0.322 | 0.417 (inactive) | -0.213 | -1.09 (inactive) | -0.135 (inactive) | -0.505 (inactive) | -0.522 (inactive) | 0.0595 | -0.106 | -0.181 | -0.0957 | -0.657
